Structures are written as SMILES. Where “and” joins values, the source holds several entries; their conditions need not be identical. Identical values can stand only once. Results filed as inconclusive are left out. Where a call stands in place of a potency, no number is given. Calls of active or inactive are those of the source. The call rests on the fitted dose curve; in most records, active means well fitted cell-killing curve with a large enough effect in the repeat runs; inconclusive means weak or mixed curves, or effect the other way; inactive means flat fitted curve, though single readings scatter.
Potency means the concentration at half of the fitted maximal effect.

The nature of this test: cAMP Responsive Elements (CRE) small molecule agonists, cell-based qHTS assay: qHTS cell viability counter screen (AID 2060914).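 Further: viability read after 3 h of compound exposure; nearly all actives have a fitted effect of over 50% in size.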 The note with it: CRE-bla HEK293T viability, CellTiter-Glo luminescence, 5 h; series mostly up to 92.4 µM. An excerpt:
National Center for Advancing Translational Sciences [NCATS]
Division of Preclinical Innovation [DPI]
U.S. Environmental Protection Agency [EPA]
National Institutes of Environmental Health Sciences [NIEHS]
National Toxicology Program [NTP]
U.S. Food and Drug Administration [FDA]
CREB (cyclic-AMP Responsive Element Binding Protein) is a cellular transcription factor. It binds to certain DNA sequences called cAMP Responsive Elements (CRE) and regulates the transcription of the genes. […] This cell line can be used to find agonists/antagonists of the cyclic AMP signaling pathway. The activation of the report gene under culture conditions can be detected by fluorescence intensity. This cell line has been used to screen the Tox21 10K compound library to identify agonists that induce oxidative stress. The cytotoxicity of the Tox21 compound library against the CRE-bla cell line was tested in parallel by measuring the cell viability using CellTiter-Glo assay (Promega, Madison, WI) in the same wells.
Tox21 Assay Protocol Summary:
CRE-bla Hek 293T cells were suspended in assay medium (DMEM containing 10% dialyzed FBS, 0.1 mM NEAA, 1 mM sodium pyruvate and 25 mM HEPES) and dispensed at 2,000 cells/5 uL /well into 1536-well black wall/clear bottom plates using a Multidrop Combi (ThermoFisher Scientific, Waltham, MA) dispenser. After the assay plates were incubated at 37 C/5% CO2 for 18 hrs, 23 nL of compounds dissolved in DMSO, positive controls or DMSO only was transferred to the assay plate by a pintool workstation (Kalypsys, San Diego, CA). After the plates were incubated at 37 C/5% CO2 for 3 hrs, 1 uL of LiveBLAzer B/G FRET substrate (Invitrogen, Carlsbad, CA) was added to each well using Bioraptr Flying Reagent Dispenser (FRD, Aurora Discovery, San Diego, CA). The plates were incubated at room temperature for 2 h, then fluorescence intensities were measured using an Envision plate reader (PerkinElmer, Shelton, CT) at Excitation 405nm, Emission 460nm and 530nm. The % activity was determined from the ratio of 460nm/530nm. For cell viability readout that measures cytotoxicity, 4 uL /well of CellTiter-Glo reagent was added into the assay plates using Bioraptr FRD. After 30 min incubation at room temperature, the luminescence intensity in the assay plates was measured using a ViewLux (PerkinElmer, Shelton, CT) plate reader.
Consider `CC(C)C(=O)OCc1cccc(OC(=O)[C@@H]2N3C(=O)[C@@H](NC(=O)Cc4ccccc4)[C@H]3SC2(C)C)c1`, for which the Potency entry was “inactive”.

As to `Cc1ccnc2c1NC(=O)c1cccnc1N2C1CC1`, the Potency result was “inactive”.

On to `Cc1cc(Cc2cc(C)cc(C(C)(C)C)c2O)c(O)c(C(C)(C)C)c1`, for which the Potency was 34.6 µM (active) and 54.5 µM (active).

Turning to `O=C1CCC(N2C(=O)c3ccccc3C2=O)C(=O)N1` (stereo not given), the Potency result is “inactive”.

For `O=C(Nc1ccc(Cl)cc1)Nc1ccc(Cl)c(C(F)(F)F)c1`, the Potency is 23.7 µM (active).

Take `Cn1c(N)c(N=O)c(=O)n(C)c1=O`: the Potency result is “inactive”.

Turning to `COc1ccc(NC(C)=O)cc1`, the Potency entry is “inactive”.

Regarding `CCN(CC)CCOC(=O)C(Cc1cccc2ccccc12)CC1CCCO1` (stereo not given), the Potency result is “inactive”.

With `CN(C)CCCN1c2ccccc2CCc2ccccc21`, the Potency entry is “inactive”.

Take `CCCC(C)C(=O)OCC` (stereo not given): the Potency result is “inactive”.

In the case of `ON(Cc1ccccc1)Cc1ccccc1`, the Potency result was “inactive”.

As to `O=C1NCCN1`, the Potency result was “inactive”.

With `COc1cccc(O)c1O`, the Potency entry is “inactive”.

`C=CCOC(=O)CCCCCC`: the Potency result is “inactive”.

With `NC(=O)CCCCC1CCSS1` (stereo not given), the Potency entry is “inactive”.

For the compound `COc1cnc(NS(=O)(=O)c2ccc(N)cc2)nc1`, the Potency entry is “inactive”.

Turning to `CCC(CC)C(C)CCOC(C)=O` (stereo not given), the Potency entry is “inactive”.

`NC[C@H]1O[C@H](O[C@H]2[C@H](O[C@@H]3O[C@H](CO)[C@@H](O)[C@H]3O)C(O)[C@H](N)C[C@@H]2N)[C@H](N)[C@@H](O)[C@@H]1O` (stereo not given in full): the activity change, negative = cytotoxicity was 13.8% [at 8.39 µM] (inactive).

As to `CCOCN(C(=O)CS(=O)(=O)O)c1c(C)cccc1CC`, the Potency result is “inactive”.

As to `CCCCCC1Nc2cc(C(F)(F)F)c(S(N)(=O)=O)cc2S(=O)(=O)N1` (stereo not given), the Potency result is “inactive”.

Consider `N#CCC(=O)NN`, for which the Potency result was “inactive”.

Regarding `O=C1CCCCCCCCCCC(=O)OCCO1`, the Potency entry is “inactive”.

Take `Cc1c(C(=O)O)cccc1[N+](=O)[O-]`: the Potency entry is “inactive”.

Turning to `CCN[C@@H]1C[C@H](N)[C@@H](OC2OC(CN)=CCC2N)[C@H](O)[C@H]1O[C@H]1OC[C@](C)(O)[C@H](NC)[C@H]1O` (stereo not given in full), the activity change, negative = cytotoxicity was 3.46% [at 0.349 µM] (inactive).

Take `O=c1cc[nH]c(=O)[nH]1`: the Potency entry is “inactive”.

Turning to `Nc1ccc(S(=O)(=O)NC(=O)c2ccccc2)cc1`, the Potency entry is “inactive”.

For the compound `COC(=O)c1cc(S(N)(=O)=O)ccc1OC`, the Potency result is “inactive”.

Take `Cc1ccc(Br)cc1`: the Potency result was “inactive”.

`CC1(C)CCC[C@]2(C)[C@H]3CC(=O)O[C@]3(C)CC[C@@H]12`: the Potency entry is “inactive”.

Take `O=C1Nc2ccc(Cl)cc2[C@@](C#CC2CC2)(C(F)(F)F)O1`: the Potency entry is “inactive”.

As to `CC1=CC[C@H]2C[C@@H]1C2(C)C`, the Potency entry is “inactive”.

Turning to `CC(=O)N[C@H]1[C@H]([C@H](O)[C@H](O)CO)OC(C(=O)O)=C[C@@H]1N=C(N)N`, the Potency entry was “inactive”.

As to `CC(=O)Nc1ccc(O)cc1`, the Potency result is “inactive”.

Regarding `CC1CC(C)C(=O)C1=O` (stereo not given), the Potency result is “inactive”.

For the compound `CC(C)=CCl`, the Potency entry is “inactive”.

For `CCOc1ccc(NC(=O)CC(C)O)cc1` (stereo not given), the Potency result was “inactive”.

Regarding `CCOC(=O)/C=C/C(=O)O`, the Potency entry was “inactive”.

With `C[C@]12CC[C@H]3[C@@H](CCC4=CC(=O)CC[C@@]43C)[C@@H]1CC[C@@H]2C(=O)CO`, the Potency result is “inactive”.

For `CC(=O)CC(C)(C)O`, the Potency result is “inactive”.

For `C/C(=C(\CCO)SS/C(CCO)=C(\C)N(C=O)Cc1cnc(C)nc1N)N(C=O)Cc1cnc(C)nc1N`, the Potency entry is “inactive”.

Values taken from PubChem BioAssay (Tox21).
